Gal4-VP16 FLuc: VP16 counterscreen qHTS for inhibitors of ROR gamma transcriptional activity | Potency, µM (top dose mostly 53.6 µM), for the others: top-dose activity, negative = inhibition, actives largely listed as inhibitors | 310,000 compounds, 3.5% hits | Drosophila S2 Gal4-VP16 UAS-luciferase, luminescence, 20 h;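 further: Gal4-VP16 expression switched on by copper sulfate through the metallothionein promoter; potency means the concentration at half of the fitted maximal effect; on the % scale 0 is the no-effect control and ±100 the full control effect; nearly all actives have a fitted effect of over 50% in size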
p53 reactivation: qHTS assay for re-activators of p53 using a Luc reporter. AID 504706, 2011. 320,000 compounds, 0.063% hits. Potency, µM (titrated, usually from 92.2 µM), without a hit: at the top dose activity change, positive = activation, hits mostly activators. H1299 p53-A138V BP100-luciferase reporter, luminescence, 24 h; further: potency means the concentration at half of the fitted maximal effect; % of control where 0% means no effect; nearly all actives have a fitted effect of over 45% in size
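H1299 (p53-null), stable ts p53-A138V + BP100-Luc; 1000 cells/well, Opti-MEM/10% FBS; cpd 4 pt, 1:5; 24 h, 37 deg C, 5% CO2; detection reagent 10 min RT; luminescence.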
Giardia killer: Small Molecules that selectively kill Giardia lamblia: qHTS | activity change, % at 7.66 µM, hits read low | 340,000 compounds, 0.15% hits | Giardia lamblia trophozoite viability; in the data active means activity change below about -80%; inconclusive means between about -30% and that limit;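 further: parasites exposed to compound for two days anaerobically before the ATP read; on the % scale 0 is the no-effect control and ±100 the full control effect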
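Compounds were tested on trophozoites seeded at 100 cells/well and held 48 hrs at 37 deg C anaerobically. An ATP-based luminescent kit measured the remaining live cells.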
RORgamma inh: qHTS for inhibitors of ROR gamma transcriptional activity; Nuclear receptor ROR-gamma (Mus musculus), P51450; Drosophila S2 Gal4-RORgamma UAS-luciferase reporter, 20 h; Potency, µM (series often up to 53.6 µM), inactives show top-dose activity change, negative = inhibition, most hits filed as inhibitors; 310,000 compounds, 5.4% hits; AID 2551, 2010; further: potency means the concentration at half of the fitted maximal effect; on the % scale 0 is the no-effect control and ±100 the full control effect; nearly all actives have a fitted effect of over 60% in size
Target sequence (P51450 whole entry, looked up, the tested form may be a part): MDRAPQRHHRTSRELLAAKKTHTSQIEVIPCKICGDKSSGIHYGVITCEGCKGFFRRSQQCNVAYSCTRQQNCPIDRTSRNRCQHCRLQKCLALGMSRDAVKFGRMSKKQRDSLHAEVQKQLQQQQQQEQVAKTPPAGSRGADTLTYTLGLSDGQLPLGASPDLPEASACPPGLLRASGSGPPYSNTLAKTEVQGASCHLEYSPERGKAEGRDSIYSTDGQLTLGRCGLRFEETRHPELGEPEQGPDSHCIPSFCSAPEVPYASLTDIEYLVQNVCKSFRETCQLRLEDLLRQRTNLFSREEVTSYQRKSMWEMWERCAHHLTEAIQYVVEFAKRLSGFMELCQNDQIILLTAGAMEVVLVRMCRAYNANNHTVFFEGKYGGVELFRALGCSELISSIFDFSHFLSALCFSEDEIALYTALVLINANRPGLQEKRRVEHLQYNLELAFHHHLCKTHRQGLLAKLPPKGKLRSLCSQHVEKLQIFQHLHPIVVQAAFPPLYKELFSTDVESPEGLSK
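Luminescence from a UAS-regulated Photinus luciferase reporter in stably transfected Drosophila Schneider cells is measured; decreased signal marks ROR gamma inhibition. Fusion expression is induced by 700 uM copper sulfate for 20 hr.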
BRCA1 expr up: qHTS Assay to Identify Small Molecule Activators of BRCA1 Expression; MCF7-BRCA1-FFLuc reporter, luminescence, 48 h; response scale: scaled: vehicle 0%, 10 µM genistein 100%; Potency, µM (titrated, usually from 46.1 µM), for inactives: top-dose activation, hits mostly activators; 380,000 compounds, 1.1% hits; AID 624202, 2012; further: potency means the concentration at half of the fitted maximal effect; nearly all actives have a fitted effect of over 80% in size
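MCF7 cells carrying a BRCA1-firefly luciferase reporter (2000 cells/well, phenol-red free MEM) were attached for 2 h at 37 °C, then given compounds for 48 h. Luminescence was read 15 min after luciferase reagent; activity normalized to genistein (10 microM) and DMSO.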
ELG1 DNA repair: qHTS screen for small molecules that inhibit ELG1-dependent DNA repair in human embryonic kidney (HEK293T) cells expressing luciferase-tagged ELG1; Potency, µM (highest dose often 46.1 µM), for inactives: at the highest dose activity change, negative = inhibition, usual class: inhibitors; HEK293T ELG1-luciferase reporter, luminescence, 16 h; DNA damage induced by 5-fluorouridine; 330,000 compounds, 2.3% hits; further: potency means the concentration at half of the fitted maximal effect; on the % scale 0 is the no-effect control and ±100 the full control effect; nearly all actives have a fitted effect of over 55% in size
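Overnight (16 hr) co-exposure of 2,000 cells/well to 5-fluorouridine and compound at 37 °C preceded detection. Luciferase was quantified via ONE-Glo luminescence; loss of signal denotes inhibition.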
* = called active by the depositor; ? = inconclusive; nt = no result given; [ ] = dose if it differs, or a comment. Hits are enriched below; roughly 7.6% of the tested compounds scored in any of these assays. Unless noted, the call rests on the fitted dose curve; in most records, active means well fitted curve in the direction sought with a large enough effect; inconclusive means small, poorly fitted or top-dose-only effect, or another doubt; inactive means no such curve, though single readings can be large; an effect the other way counts as inactive or inconclusive.

SMILES | Gal4-VP16 FLuc | p53 reactivation | Giardia killer | RORgamma inh | BRCA1 expr up | ELG1 DNA repair
COC(=O)[C@]1(Cc2ccccc2)N[C@H](CN(C)C(=O)c2ccc(C(C)(C)C)cc2)[C@@H]2C(=O)N(Cc3ccccc3)C(=O)[C@@H]21 | nt | 2.4% | -23.3 | nt | -10.0% | -24.3%
c1ccc(-c2nnc(NC3=NCCC3)o2)cc1 | -0.1%[10 µM] | -4.2% | -16.4 | 7.08µM* | -26.3% | ?
CCCOc1ccccc1C1NC(=O)NC(C)=C1C(=O)OCCOC (configuration not stated) | 2.4% | -9.6% | 13.9 | 1.2% | 7.3% | 6.5%
O=C(Nc1c(Cl)ccc2nsnc12)c1ccc([N+](=O)[O-])o1 | ? | -27.5% | -86.7* | -39.0% | -100.7% | ?
O=C(Nc1nc2ccccc2s1)c1ccc(OCC2CCCO2)cc1 (configuration not stated) | ? | 28.2µM* | ? | -111.1% | -72.1% | ?
COc1ccc2c(Cl)c(C(=O)NN)sc2c1 | ? | ? | 5.4 | 11.2µM* | -15.2% | -1.6%
CCOC(=O)/C(=C\c1cccnc1)C(=O)c1cc(C(C)=O)c(Nc2ccccc2)s1 | 4.47µM* | -15.0% | -16.7 | 3.55µM* | -99.8% | ?
C[C@@]12C(=O)OC(=O)[C@@]1(C)C1CCC2O1 | 5.01µM* | nt | nt | 14.1µM* | nt | nt
CC[C@H]1C=C[C@@H](C(C(=O)OC)C(=O)OC)CN1C(C)=O | nt | nt | 23.2 | nt | 11.2% | nt
N#CCCN(C(=O)c1ccco1)c1ccccc1 | 9.0% | -5.1% | -23.3 | 1.41µM* | 1.3% | 2.9%
Cc1nn(C)c(C(=O)NNC(=S)NCc2ccccc2)c1Cl | nt | nt | -28.1 | nt | -1.0% | 10.1%
Cc1ccc(COc2cccc(/C=N/NC(=O)c3nnn(-c4nonc4N)c3C)c2)cc1 | -5.9% | 5.6% | -1.3 | 19.6% | 90.6% | ?
N#CCC(=O)N/N=C\c1ccc(OC/C=C/c2ccccc2)cc1 | 15.0% | 3.3% | 18.6 | -9.3% | 5.01µM* | ?
Cc1ccccc1NC(=O)c1ccc(-n2cncn2)nc1 | -5.6%[0.365 µM] | -1.1% | 12.5 | 17.8µM* | -14.0% | -25.6%
CCN(CC)c1ccc(NC(=S)NCC2CCCO2)cc1 (configuration not stated) | 12.6µM* | 16.8% | 13.8 | 14.1µM* | 32.4% | 6.6%
FC(F)(F)c1cccc(N2CCN(C(=S)NC3CCCC3)CC2)c1 | ? | -5.8% | 14.1 | ? | -38.3% | ?
CC(=O)/C(=N/Nc1cccc(Cl)c1)Sc1nnc(C(O)c2ccccc2)n1-c1ccccc1 (configuration not stated) | -12.6% | 9.3% | -8.7 | -8.6% | ? | -18.6%
COc1ccc(NC(=O)CSc2nnc(CNc3ccc(C)cc3)n2C)cc1 | 1.8% | -1.5% | 10.4 | -27.0% | 0.1% | 6.8%
CN(C)/C=C/c1onc(-c2c(F)cccc2Cl)c1C#N | -4.5% | 0.0% | 13.4 | ? | 41.9% | 17.1%
CCOC(=O)c1c(C)[nH]c(C(=O)Nc2ccc3c(c2)OCO3)c1C | -8.8% | ? | nt | -20.5% | nt | ?
Cc1ccccc1S(=O)(=O)Nc1nc2ccccc2nc1N1CCc2ccccc2C1 | ? | 28.2µM* | 4.5 | 0.1% | -36.5% | -10.1%
Cc1cc(OC(C)C(=O)Nc2ccncc2)ccc1Cl (configuration not stated) | 11.2µM* | -46.7% | 3.3 | 19.3% | -3.7% | ?
COc1ccc(/C=C2/Sc3ccc(C(=O)NCCN4CCCCCC4)cc3NC2=O)cc1 | 20µM* | -19.2% | -6.0 | ? | -96.8% | ?
O=[N+]([O-])c1ccc(NN=Cc2ccco2)nc1 | nt | nt | 1.8 | nt | 10µM* | nt
Cc1cccc(C(=O)Oc2ccc(/C=N/NC(=O)c3ccccc3O)cc2)c1 | 3.55µM* | ? | -6.4 | 3.55µM* | 51.9% | ?
O=C(NNC1=NCCC1)c1ccc(Br)cc1 | 6.31µM* | -1.1% | -1.0 | 5.62µM* | 18.7% | 1.1%
CCCCOC(=O)c1ccc(NC(C)=O)cc1 | 14.1% | ? | -2.5 | 1.9% | 48.5% | ?

Source: PubChem BioAssay (National Center for Advancing Translational Sciences (NCATS))
